Reference: PubChem BioAssay (NCI)
About 83,000 compounds went through this panel and 20% of them were active in at least one assay; those are over-represented in the sample as a whole.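 Testing used 96-well plates and a 48-hour single-concentration exposure. Example: -40 means 40% of the starting cells died.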 Unmarked numbers belong to inactive results. Activity calls are given as the source filed them. The calls were made as follows: active = growth percent below 10; inactive = the rest.

Key:
Test in all cases: NCI-60 one-dose screen, 48 h (100 = growth as untreated, 0 = no growth, -100 = all killed)
Conditions in all cases: 10 µM unless noted
NCI-H23 lung = tested on: NCI-H23 lung
NCI-H226 lung = tested on: NCI-H226 lung
NCI-H322M lung = tested on: NCI-H322M lung
HOP-62 NSCLC = tested on: HOP-62 NSCLC
NCI-H460 lung = tested on: NCI-H460 lung
HOP-92 NSCLC = tested on: HOP-92 NSCLC
NCI-H522 lung = tested on: NCI-H522 lung
A549/ATCC NSCLC = tested on: A549/ATCC NSCLC
786-0 renal = tested on: 786-0 renal
COLO 205 colon = tested on: COLO 205 colon

Compound	growth (NCI-H23 lung)	growth (NCI-H226 lung)	growth (NCI-H322M lung)	growth (HOP-62 NSCLC)	growth (NCI-H460 lung)	growth (HOP-92 NSCLC)	growth (NCI-H522 lung)	growth (A549/ATCC NSCLC)	growth (786-0 renal) [%]	growth (COLO 205 colon)
C/C(=N/O)c1ccc(NC(=O)Cn2nc(-c3ccc(Cl)cc3)nc2N)cc1	92.7%	82.9%	92.4%	88.8%	100%	99.2%	68.7%	79.3%	109	101%
CC(=O)N1N=C(CCC(=O)c2nc3ccc([N+](=O)[O-])cc3[nH]2)OC1c1ccc(O)cc1 (stereo not given)	93.2%	101%	99%	91.2%	103%	118%	51.3%	106%	106	92.3%
CCNC(=O)Oc1ccc(/C(=C(/CC)Cc2ccccc2)c2ccc(OCCN3CCOCC3)cc2)cc1	66.8%	59.4%	72.8%	84%	44.7%	38.6%	56.4%	36.7%	55.7	50.9%
Cc1nc(-c2ccc(Cl)cc2)ccc1NC(=O)Nc1cccc(C(F)(F)F)c1	95.6%	97.9%	109%	109%	64.5%	96.4%	52.9%	93.1%	101	121%
COc1ccc2c(c1)O/C(=C/c1ccc(OCC(=O)Nc3ccc(S(N)(=O)=O)cc3)cc1)C2=O	100%	86.9%	97.8%	104%	101%	91.4%	80.7%	88.5%	96.7	114%
O=C(O)c1cccc2oc(-c3ccccc3O)nc12	54.4%	63%	58.7%	43.6%	25.2%	48.8%	31.4%	42%	59.5	12.4%
CC(C)(C)OC(=O)N1CC(Cn2cc(C(F)(F)F)c3c(Cl)ncnc32)C1	-68.9% (active)	63.8%	-90.2% (active)	-83.7% (active)	-59% (active)	-64.5% (active)	39.9%	5.78% (active)	107	63.8%
COC(OC)C1(c2ccccc2)NC(=O)NC1=O (stereo not given)	112%	113%	108%	103%	115%	104%	79.8%	95.9%	108	119%
Cc1cn([C@]2(CF)O[C@H](CO)C2C)c(=O)[nH]c1=O (stereo not given in full)	111%	111%	108%	62.8%	125%	107%	87.1%	109%	101	108%
O=[N+]([O-])c1cccc(C2c3ccccc3Oc3ccccc32)c1	94.6%	84.1%	83.6%	85.4%	88.1%	81%	80.8%	87.4%	99.9	90.3%
O=c1c2ccccc2sc2c(NCCCNCCO)nc3ccccc3c12	50%	44.4%	65.8%	36.5%	-33.5% (active)	-1.63% (active)	20.9%	25.9%	41.3	-78.9% (active)
CCCCCCCC(=O)SCC/C=C/[C@@H]1CC(=O)NCc2nc(cs2)C2=N[C@@](C)(CS2)C(=O)N[C@@H](C(C)C)C(=O)N1	16.5%	3.64% (active)	1.39% (active)	12.1%	9.84% (active)	-10.5% (active)	-27.4% (active)	0.822% (active)	17.2	-71.8% (active)
O=C(Nc1cccc([N+](=O)[O-])c1)c1ccc2ccccc2c1O	41.6%	76.9%	105%	53%	50.2%	6.8% (active)	-8.09% (active)	68.1%	40.4	110%
CCC(N)(C(=O)O)c1ccc(F)cc1 (stereo not given)	102%	106%	113%	104%	106%	93.9%	90.2%	81.5%	99.9	105%
COc1ccc(-c2cc3ccc(N(C)C)cc3nc2N)c(F)c1	19%	48.2%	66.9%	40.3%	31.9%	19%	31%	40.8%	48.3	12.2%
COc1ccc(OCC(O)CN2CCN(c3ccc(Cl)cc3)CC2)cc1 (stereo not given)	228%	86.3%	89.6%	103%	93.4%	97.9%	74.3%	93.2%	151	95.7%
COc1cc(-c2nc3ccccc3s2)ccc1OCc1nc2n(n1)S(=O)(=O)c1ccccc1N2c1ccccc1	109%	95.7%	92.9%	88.2%	110%	70.8%	85.4%	110%	95.1	113%
CN1CCN(Cn2nc(-c3cc(F)c(Cl)cc3Cl)n(/N=C/c3ccc(N(C)C)cc3)c2=S)CC1	98%	101%	83.1%	56%	115%	84.5%	69%	106%	93.3	103%
Cn1cnc([N+](=O)[O-])c1N1c2ccncc2Sc2ccncc21	91.2%	82.1%	110%	93.3%	106%	77.1%	72.5%	104%	110	89.6%
Fc1cccc(F)c1C#Cc1ccc2cccnc2c1	79.5%	101%	89.8%	89.5%	86%	82.4%	75.8%	82.6%	113	96.4%
NC(CCCC(N)C(=O)c1ccccc1)C(=O)O (stereo not given)	98.4%	102%	87.7%	90.3%	112%	116%	64.4%	92.8%	102	104%
